SMN2 splice enh – qHTS Assay for Enhancers of SMN2 Splice Variant Expression. HEK293 SMN2-luciferase splicing reporter, luminescence, 30-36 h. Potency, µM (highest dose often 46.1 µM), for inactives: top-dose activity change, positive = activation, usual class: activators. hit rate 2.8% among 210,000; further: % of control where 0% means no effect; nearly all actives have a fitted effect of over 55% in size
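HEK293 cells carry an SMN2 […]–luciferase reporter in which exon 7 inclusion puts luciferase in frame. Cells were plated 10-12 h before compound addition, then incubated 30-36 h at 37C. ONE-Glo luminescence was read; sodium butyrate at 4.5 mM final served as control.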
Rab9 prom act – qHTS Assay for Rab9 Promoter Activators; Huh7 Rab9 promoter-luciferase reporter, luminescence, 24 h; Potency, µM (doses to about 9.22 µM), for the others: top-dose activation, negative = inhibition, actives largely listed as activators; hit rate 2.8% among 320,000; AID 485297, 2010; further: % of control where 0% means no effect; nearly all actives have a fitted effect of over 60% in size
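Stable Rab9-luc Huh7, 1500 cells/well, 2 h settle; cmpd in DMSO, 24 h, 37 °C/5% CO2; luciferase reagent 10 min RT; luminescence.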
ELG1 genotox – qHTS screen for small molecules that induce genotoxicity in human embryonic kidney (HEK293T) cells expressing luciferase-tagged ELG1 | HEK293T ELG1-luciferase reporter, luminescence, 16 h | Potency, µM (highest dose often 46 µM), without a hit: at the top dose activity change, positive = activation, actives largely listed as activators | hit rate 1.3% among 330,000 | AID 504466, 2011; further: % of control where 0% means no effect; nearly all actives have a fitted effect of over 60% in size
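ELG1-luciferase HEK293T cells, 2,000/well; compound pinned in; 16 hr, 37 °C, 5% CO2; ONE-Glo, 30 min RT; luminescence on CCD imager.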
KinaseGlo FLuc – Counterscreen for Luciferase (Kinase-Glo TM) Inhibition | Luciferin 4-monooxygenase (Photuris pensylvanica), Q27757 | Kinase-Glo luciferase, ATP luminescence, 8 min | Potency, µM (doses to about 38.3 µM), for inactives: top-dose activity change, negative = inhibition, actives largely listed as inhibitors | hit rate 0.28% among 200,000 | AID 1379, 2008; further: on the % scale 0 is the no-effect control and ±100 the full control effect; nearly all actives have a fitted effect of over 60% in size
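Kinase-Glo luciferase light output from ATP and luciferin was measured with 10 uM ATP, within the enzyme's linear range. Buffer: 50 mM imidazole pH 7.2, 50 mM KCl, 7 mM MgCl2, 0.01% Tween 20, 0.05% BSA; luminescence read after 8 min at ambient temperature.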
NPC1 prom act – qHTS Assay for NPC1 Promoter Activators | Huh7 NPC1 promoter luciferase reporter, 24 h | Potency, µM (titrated, usually from 9.22 µM), for the others: at the highest dose activation, hits mostly activators | hit rate 2.4% among 320,000 | AID 485313, 2010; further: % of control where 0% means no effect; nearly all actives have a fitted effect of over 60% in size
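Huh7 cells stably carrying NPC1 promoter–luciferase, plated in Opti-MEM with 10% FBS for 2 h, were exposed to compound in DMSO for 24 h at 37 °C; luciferase reagent was added for 10 min and luminescence read.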
FLuc modulator – qHTS profiling assay for firefly luciferase inhibitor/activator using purifed enzyme and Km concentrations of substrates (counterscreen for miR-21 project). AID 588342, 2011. purified FLuc, Km substrates, luminescence inhibition. hit rate 6.9% among 360,000. Potency, µM (series often up to 57.5 µM), for inactives: at the top dose activity change, negative = inhibition, hits mostly inhibitors;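 further: plate controls were vehicle for no effect and reference inhibitor for full effect; nearly all actives have a fitted effect of over 55% in size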
Target sequence (P08659 whole entry, looked up): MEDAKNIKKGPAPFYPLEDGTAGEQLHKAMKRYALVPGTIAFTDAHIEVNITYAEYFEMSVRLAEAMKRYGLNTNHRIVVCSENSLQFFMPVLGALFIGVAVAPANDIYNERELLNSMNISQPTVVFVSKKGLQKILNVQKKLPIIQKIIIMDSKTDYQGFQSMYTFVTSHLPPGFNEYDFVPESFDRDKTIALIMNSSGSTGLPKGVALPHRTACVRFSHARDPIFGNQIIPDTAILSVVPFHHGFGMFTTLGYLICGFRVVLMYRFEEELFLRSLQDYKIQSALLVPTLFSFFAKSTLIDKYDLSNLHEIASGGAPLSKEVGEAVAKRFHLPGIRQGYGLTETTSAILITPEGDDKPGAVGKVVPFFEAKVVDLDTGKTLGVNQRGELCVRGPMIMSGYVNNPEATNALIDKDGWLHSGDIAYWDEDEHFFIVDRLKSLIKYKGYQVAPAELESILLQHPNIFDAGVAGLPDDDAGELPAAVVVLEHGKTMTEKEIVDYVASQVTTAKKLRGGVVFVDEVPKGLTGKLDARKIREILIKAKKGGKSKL
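Biochemical qHTS of compounds, final roughly 60 µM downward over six points, against 10 nM purified firefly luciferase using Km concentrations of substrates (10 uM D-luciferin, 10 uM ATP) in Tris acetate pH 7.5 buffer; luminescence output.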
Starred values were filed as active, the others as inactive; ? = inconclusive; nt = no result given; [ ] = remark or other dose. Most compounds without a hit are left out; they make up all but 7.5% or so of the library. The call rests on the fitted dose curve; in most records, active means well fitted curve in the direction sought with a large enough effect; inconclusive means small, poorly fitted or top-dose-only effect, or another doubt; inactive means no such curve, though single readings can be large; an effect the other way counts as inactive or inconclusive. Potency means the concentration at half of the fitted maximal effect.

SMILES | SMN2 splice enh | Rab9 prom act | ELG1 genotox | KinaseGlo FLuc | NPC1 prom act | FLuc modulator
CCc1ccc(C2=CC(c3cccc(C)c3)n3c(nc4ccccc43)N2)cc1 (centres undefined) | nt | nt | nt | nt | nt | 1.2µM*
COc1cccc(NC(=O)N(CCC(C)C)C2CCN(C(C)C)CC2)c1 | nt | nt | nt | nt | nt | -1%
C/C(N)=C(/C#N)C(=O)CSc1nc2ccccc2[nH]1 | ? | ? | 21µM* | -6% | ? | 21µM*
COc1ccc(Nc2cccccc2=O)cc1 | 2% | 22% | 3% | -4% | 29% | ?
COc1ccc(C(C)=O)c(O)c1 | -7% | nt | nt | -13% | nt | nt
Cc1ccc(N/N=C2\CS(=O)(=O)N(C)c3ccsc32)cc1 | 0.89µM* | ? | 17% | -2% | 3.5µM* | 12µM*
COc1ccc(-n2nc(C(=O)Nc3nc4ccc(OC)cc4s3)c3ccccc3c2=O)c(OC)c1 | -8% | 0% | 8% | 1% | -6% | 5%
O=C(NCc1ccccc1Cl)c1ccc(NC(=O)c2nsc3ccccc23)cc1 | nt | nt | nt | nt | nt | 3.8µM*
COc1ccc2ccccc2c1/C=N/Nc1cccc(C(=O)O)c1 | nt | 0.89µM* | ? | nt | 1.1µM* | 8.5µM*
O=C(NCc1ccc(Cl)cc1)C1CCN(c2nn3cc(-c4ccc(F)cc4)nc3s2)CC1 | nt | nt | nt | nt | nt | -6%
COc1cc(C(=O)Nc2ccc3c(c2)OCCO3)ccc1OC(C)C | 11µM* | 3.2µM* | ? | -11% | ? | 7.6µM*
O=C(COC(=O)c1ccco1)c1ccc(Cl)cc1 | nt | -6% | 18% | nt | -1% | 1.7µM*
Cc1nc2ccc(S(=O)(=O)Nc3ccc(-c4nc5cccnc5s4)cc3)cc2s1 | ? | -3% | 11% | -1% | 3% | ?
COc1ccccc1NC(=O)CSc1cn(CC(=O)N2CCCC2)c2ccccc12 | nt | nt | nt | nt | nt | -9%
Cc1nn(C(=O)c2ccc3c(c2)OCO3)c(N)c1-c1ccccc1 | 10% | 8% | ? | -14% | -1% | 0.48µM*
COc1ccc(N2CCN(C3CCCN(C(=O)C4=C(C)OCCO4)C3)CC2)cc1 (centres undefined) | nt | 0% | 2% | nt | 2% | 14%
COC(=O)c1sccc1NC(=O)c1ccc(C(C)C)cc1 | nt | 3.5µM* | 15% | nt | 28% | 11µM*
CCN1C(=O)S/C(=C/c2cn(C)c3ccccc23)C1=O | 15% | -2% | 5% | -8% | -2% | 12µM*
Cc1cccc(NC(=O)Cn2nnc(C(=O)Nc3ccccc3Br)c2N)c1C | nt | nt | nt | nt | nt | -1%
CCCOc1ccc(C2C(=O)N(C3CCCCCC3)CC(=O)N2Cc2ccc(OC)cc2)cc1OC (centres undefined) | nt | nt | nt | nt | nt | -7%
CCS(=O)(=O)Nc1cccc(-c2nc3cccnc3s2)c1 | nt | ? | 4% | nt | ? | 19µM*
COc1ccc(S(=O)(=O)Nc2cc(-c3cn4ccc(C)cc4n3)ccc2C)cc1OC | 19% | nt | nt | nt | nt | 15µM*
O=C(CN1C(=O)CCSc2ccc(S(=O)(=O)N3CCCC3)cc21)Nc1cccc(Cl)c1 | nt | nt | nt | nt | nt | 7%
CC1=Nc2ccccc2/C1=C/c1c(N)n2c(S(=O)(=O)C(C)C)nsc2nc1=O | 2% | -4% | 1% | 2% | -3% | 24µM*
CN(C)c1ccc(NC(=O)c2ccc(COc3cccc(Cl)c3)o2)cc1 | -5% | 29% | ? | -5% | 20% | 9.5µM*
SMILES | SMN2 splice enh | Rab9 prom act | ELG1 genotox | KinaseGlo FLuc | NPC1 prom act | FLuc modulator
O=C1c2ccccc2-c2ccc(C(=O)N3CCCCC3)cc21 | 12% | ? | ? | 0% | ? | 27µM*
Oc1ccc2ccccc2c1C1Nc2cccc3cccc(c23)N1 | -1% | -1% | -11% | -3% | 0% | -3%
C=CCn1c(SCC(N)=O)nc2scc(-c3ccc(C)o3)c2c1=O | nt | 2.5µM* | ? | 6% | ? | 4.8µM*
CCOC(=O)N1CCN(C(=O)CNC(=O)c2nn(-c3ccc(OC)c(Cl)c3)c(=O)c3ccccc23)CC1 | nt | 19% | 1% | nt | 6% | 4.8µM*
Cc1ccccc1OCC(=O)OCC(=O)Nc1ccc2c(c1)OCCO2 | nt | 0% | 1% | nt | -1% | nt
Cc1cccc(CNc2ccnc(-c3ccoc3)n2)c1 | -35% | nt | nt | -8% | nt | nt
CNC(=O)Nc1ccc2nc(C)oc2c1 | nt | -9% | 0% | nt | -7% | 3%
CSCC[C@@H](C(=O)O)N(C)C | -7%[9.22 µM] | nt | nt | 0%[7.66 µM] | nt | nt
Cc1ccc2sc(-c3ccc(NC(=O)c4cc(-n5cnnc5)ccc4Cl)cc3)nc2c1 | 13µM* | ? | 22% | 1% | ? | 6µM*
COc1ccc(NC(=O)CSc2nnnn2-c2ccc(OC)cc2)cc1 | -3% | -2% | 2% | -4% | 8% | 0%
COc1cccc(NS(=O)(=O)c2ccc(C)c(C(=O)N3CCCCC3)c2)c1 | nt | 3% | -5% | nt | 1% | -1%
COC(=O)[C@@H](Cc1c[nH]c2ccccc12)NC(=O)c1ccc2c(c1)OCO2 | nt | 3% | ? | nt | 1% | 0.48µM*
Cc1ccc(-c2nnc(Nc3ccc(O)cc3)c3ccccc23)cc1S(=O)(=O)N1CCCCC1 | -14% | nt | nt | nt | nt | -11%
CCOc1ccc(C(=O)NC2CC(=O)N(c3ccc4c(c3)OCCO4)C2)cc1 (centres undefined) | nt | -4% | 8% | nt | -2% | 1%
COc1ccc(N2Cc3cccc(C(=O)Nc4ccc(C)c(C)c4)c3C2=O)cc1 | 10% | nt | nt | nt | nt | -19%
Cc1nc2cc(-c3ccc(Cl)cc3)nn2c(C)c1CCC(=O)N1CCN(c2ccccc2)CC1 | 3% | nt | nt | nt | nt | -13%
COC(=O)CSc1nc2ccc(N)cc2s1 | 1% | -2% | -2% | -3% | 0% | 27µM*
CCC[C@@H]1C[C@@]1(CCC)C(NC(=O)c1ccccc1)c1cccc(Cl)c1 (some centres undefined) | -15% | nt | nt | -4% | nt | nt
CCC(=O)N1CCc2cc(S(=O)(=O)NCCC(=O)NCc3ccc(C)cc3)ccc21 | -6% | nt | nt | nt | nt | -3%
Cc1cc(C)c(C(=O)C2OC(=O)C(C)(C)C(=O)C2(C)C)c(C)c1 (centres undefined) | -23% | -3% | -2% | -2% | -8% | 5%
COc1ccc(C(=O)Nc2ccc(Cl)cn2)cc1Cl | ? | 3.5µM* | ? | -5% | 2.5µM* | 11µM*
CCCCn1cnc2c(oc3nc4c(cc32)CCCC4)c1=O | nt | 0.56µM* | ? | nt | 0.63µM* | 6µM*

Compound activity from PubChem BioAssay.
